High-throughput results (PubChem BioAssay)
Not all results are given here.
aSyn UTR act – Activators via SNCA 5'UTR binding, MLPCN | alpha-synuclein 5'UTR reporter, activators screen | activity score, % (tested at 7.5 µM), hits read low | 7.1% of 300,000 active | AID 1814; in the data active means activity score below about -60%
Large screens that a line does not name were inactive.

CCOC(=O)N1CCN(C(=O)CSCc2ccccc2)CC1	aSyn UTR act -82.8
N#Cc1cn(-c2ccccc2)nc1-c1ccc2c(c1)OCCO2	aSyn UTR act -184
O=C(Nc1nc2ccccc2[nH]1)c1ccc(Br)o1	aSyn UTR act -131.8
Cc1cc(O)c(C(=O)Nc2cccc(Cl)c2)c(=O)n1C	aSyn UTR act -103.8
CCc1nn2cc(-c3ccccc3)nc2s1	none
O=c1[nH]c2ccccc2n1CCCSc1cnc2ccccc2n1	aSyn UTR act -63.8
COc1cc2c(cc1NC(=O)C(C)OC(=O)C1CC(=O)N(Cc3ccco3)C1)oc1ccccc12 (stereo not given)	aSyn UTR act -127
CC(=C/c1ccc(C(C)C)cc1)/C=N/NC(=O)CSc1ccccn1	aSyn UTR act -163.7
CCOc1ccc(NC(=O)c2cc3ccccc3cc2O)cc1	aSyn UTR act -201.0
Cc1ccc(C(=O)CSc2nccn2-c2ccccc2)cc1	aSyn UTR act -95
Cc1ccc(NC(=O)c2ccccc2F)nc1	aSyn UTR act -88
O=C1C(Nc2ccccc2)=C2CCCC=C2N1c1ccccc1	aSyn UTR act -163.2
CCCN1CCC(=O)N([C@H](CSc2ccc(C)cc2)c2ccccc2)CC1	aSyn UTR act -181.0
O=C(N/N=C/c1cccc([N+](=O)[O-])c1)c1cccs1	aSyn UTR act -84
N/C(=N\OC(=O)C12CC3CC(CC(C3)C1)C2)c1ccccn1	aSyn UTR act -110
c1ccc(CSc2ccc(-c3cccs3)nn2)cc1	aSyn UTR act -107.5
COc1ccc(NC(=O)c2ccco2)c(OC)c1	aSyn UTR act -128
CNS(=O)(=O)c1ccc2nc(NC(=O)/C=C/c3ccco3)sc2c1	aSyn UTR act -230.3
Cc1ccc(C(=O)Nc2ccc(C(F)(F)F)n(C)c2=O)cc1	aSyn UTR act -144.6
CC(=O)c1ccc(OCc2ccccc2)c(C)c1O	aSyn UTR act -108
O=C1NC(=Nc2ccccc2)S/C1=C\c1cccs1	aSyn UTR act -92.2
CC(C)c1ccc(NC(=O)c2cccc(Br)c2)cc1	aSyn UTR act -174
CC(C)(C)N=C1NN=C(c2ccc(Cl)cc2)CS1	aSyn UTR act -108
Cc1cc(N2CCOCC2)nc2ccc(NC(=O)CCC(=O)N3CCN(c4ccccc4F)CC3)cc12	aSyn UTR act -126.8
O=C(Nc1ccccc1)c1ccc(-c2ccccc2)s1	aSyn UTR act -215
CCn1ccc(C(=O)Nc2ccc(Cl)cn2)n1	aSyn UTR act -137
Cc1cccc(NC(=O)c2ccc(N(C)C3CCCCC3)c([N+](=O)[O-])c2)n1	aSyn UTR act -64.1
Cc1ccc(C2=NNC(C(O)C(O)C(O)C(O)CO)S2)cc1 (stereo not given)	aSyn UTR act -103.2
O=C(N/N=C/c1ccccc1[N+](=O)[O-])C(=O)N1CCCC1	aSyn UTR act -72
CCOC(=O)c1ccc(N/C=C2\CCCCC2=O)cc1	aSyn UTR act -127
COc1ccc(-c2cn(Cc3ccc(C)cc3)nn2)cc1	aSyn UTR act -107.6
Clc1ccccc1Cn1nnc(-c2ccccc2)n1	aSyn UTR act -153
CCOC(=O)N1CCC(NC(=O)c2ccc3c(c2)sc2nc(-c4ccc(OC)cc4)cn23)CC1	aSyn UTR act -98.2
Cc1ccc(-n2nc3ccc(NC(=O)/C=C/c4ccco4)cc3n2)cc1	aSyn UTR act -201.8
O=C(Nc1ccc(Cl)cc1)Nc1ccc(-c2cnco2)cc1	aSyn UTR act -85
Nn1c(COc2ccccc2)nc2ccccc2c1=O	aSyn UTR act -70
CCSc1nnc(Nc2ccc(C)cc2)s1	aSyn UTR act -161
O=C(CSc1ccsc1[N+](=O)[O-])NCc1ccccc1	aSyn UTR act -104
Cc1ccc(/C(N)=N/OC(=O)Cc2ccccc2)cc1	aSyn UTR act -130
O=[N+]([O-])c1ccc(-c2cn3c(n2)CCC3)cc1	aSyn UTR act -129
O=C(Nc1ccccc1)c1cc2ccccc2c(=O)s1	aSyn UTR act -209
CC1=Nc2ccccc2/C1=C/c1sc(=N)n(-c2nccs2)c1O	none
Clc1ccccc1CSc1cc2c(nn1)-c1ccccc1CC2	aSyn UTR act -132.1
COc1cc(-c2nnn(CC(=O)NC3CCS(=O)(=O)C3)n2)ccc1OCc1ccccc1 (stereo not given)	aSyn UTR act -126.4
CC(=O)N/N=C(/C)c1ccc(NC(=O)c2csc(C)c2C)cc1	aSyn UTR act -113
O=C(NNC(=S)Nc1cccc(Cl)c1)c1ccccc1	aSyn UTR act -104
CC(C)(C)c1ccc(C(=O)Nc2ccc(CC(=O)O)cc2)o1	none
O=C1Nc2ccccc2/C1=C/c1cnc(-c2ccccc2)[nH]1	aSyn UTR act -78
Cc1ccc(-c2c(C)sc(=NC(=O)c3ccco3)n2C)cc1	aSyn UTR act -123
COc1cccc(N2CCN(C(=O)c3ccc(CS(=O)c4ccccc4C)o3)CC2)c1 (stereo not given)	none
O=C(CCc1nc2ccccc2c(=O)[nH]1)Nc1nc(-c2cccs2)cs1	aSyn UTR act -88.8
O=C(CCN1C(=O)/C(=C/c2ccccc2Cl)SC1=S)N1CCOCC1	aSyn UTR act -73.2
Nc1c(N=Nc2ccccc2F)c(=O)[nH]n1-c1ccccc1	aSyn UTR act -125.3
CCOC(=O)Cc1csc(-n2sc3ccccc3c2=O)n1	aSyn UTR act -88.7
COc1ccc(OCCOC(=O)c2cccc(-n3cnnn3)c2)cc1	aSyn UTR act -81.3
CC(C)c1ccc(-n2c(-c3ccccc3)c[n+]3c2CCc2ccccc2-3)cc1	none
O=C(Nc1ccc(F)cc1)c1ccc2ncsc2c1	aSyn UTR act -176
c1ccc(-c2nc(-c3ccncc3)no2)cc1	aSyn UTR act -140.6
Cc1cccc(C)c1N=C1SC(CC(=O)Nc2c(C)cccc2C)C(=O)N1CCc1ccccn1 (stereo not given)	none
Cc1ccc(N(C)C(=O)c2ccc3c(Cl)c4c(nc3c2)CCC4)cc1C	aSyn UTR act -136.1
O=C(Nc1ccc(N2CCOCC2)c(Cl)c1)c1ccc(F)cc1	aSyn UTR act -140
O=C(CCCc1ccccc1)c1ccc2c(c1)OCCO2	none
COC(=O)Nc1nc(-c2ccccc2)c(C(=O)c2ccccc2)s1	none
COc1ccc(OCCC(=O)N2CCCCC2)cc1	aSyn UTR act -63
Nc1ncnc(N)c1N=Nc1ccccc1	none
O=C(N/N=C/c1cccc([N+](=O)[O-])c1)c1c[nH]c2ccccc12	aSyn UTR act -124
CCOc1ccc(-c2cc(CCCC(=O)Nc3cccc(OC)c3)no2)cc1	none
COc1ccc(-c2csc(N)n2)cc1	aSyn UTR act -101.1
CC(C)(C)N=C1NN=C(c2cc3ccccc3o2)CS1	aSyn UTR act -74
O=C(Nc1ccon1)c1cc2c(s1)CCCC2	aSyn UTR act -113
CC(C)(C)Nc1ncnc2c1cnn2-c1ccccc1	aSyn UTR act -104
O=C(Cc1ccccc1)c1nc2ccccc2s1	aSyn UTR act -215.7
N/C(=N\OC(=O)Cc1ccccc1)c1ccc(Br)cc1	aSyn UTR act -80
COc1ccc(-c2nc(-c3ccc(O)cc3O)cs2)cc1OC	aSyn UTR act -93.7
O=C(CSc1ccc(Cl)cc1)N1CCOCC1	aSyn UTR act -69
O=C(N/N=C/c1c[nH]c2ccc(Br)cc12)c1ccccn1	aSyn UTR act -63
NC(=O)c1ccccc1NC(=O)c1ccc2ccccc2c1	aSyn UTR act -138.8
O=C(Nc1ccccc1)N1CC=C(c2ccc(F)cc2)CC1	aSyn UTR act -167
CCc1ccccc1NC(=O)c1cccc(NC(=O)/C=C/c2ccco2)c1	aSyn UTR act -100.0
CN(C)c1ccc(NC(=S)NCC2CCCO2)cc1 (stereo not given)	aSyn UTR act -101
Fc1ccc(-c2nnc(Cc3ccc(Cl)cc3)o2)cc1	aSyn UTR act -86
